Test systems include BT-549 breast; MDA-MB-435 melanoma; SW-620 colon; MCF7 breast; HCT-116 colon; HCC-2998 colon.
What all share (experiment): NCI-60 one-dose screen, 48 h (100 = growth as untreated, 0 = no growth, -100 = all killed)
Holding throughout (conditions): 10 µM

SMILES strings stand for the structures. The panel holds about 83,000 compounds, 20% with a hit somewhere; the sample as a whole holds those more often.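 Note: values are percent growth. 100 is the growth of untreated cells, values between 100 and 0 indicate rising inhibition; between -100 and 0 indicates cell death.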 A number with no mark means an inactive call. Active and inactive are the calls of the source. The calls were made as follows: active = growth percent below 10; inactive = the rest.

For the molecule `COc1ccc(/C=C2/CN(C(=O)c3ccccc3F)C/C(=C\c3ccc(OC)cc3)C2=O)cc1`, the growth in the assay with BT-549 breast was 37%; in the assay with MDA-MB-435 melanoma it was -46.2% (active); in the assay with SW-620 colon it was -42.3% (active); with MCF7 breast, 8.16% (active); in the assay with HCT-116 colon, -62.6% (active); in the assay with HCC-2998 colon, -73.1% (active).

As to `COc1cc(NC(=O)CCSc2nc3ccc(Cl)cc3c(=O)n2Cc2ccccc2)cc(OC)c1OC`, the growth in the assay with BT-549 breast is 73%; in the assay with MDA-MB-435 melanoma, 89%; in the assay with SW-620 colon, 86.2%; with MCF7 breast, 70%; in the assay on HCT-116 colon it was 53%; in the assay with HCC-2998 colon, 100%.

Regarding `C(CCCC1=NCCO1)CCCC1=NCCO1`, the growth was 103% in the assay on BT-549 breast; 109% in the assay with MDA-MB-435 melanoma; 99.4% with SW-620 colon; 102% in the assay with MCF7 breast; 112% in the assay on HCT-116 colon.

As for `N=C(N)c1ccc(-c2ccc(-c3ccccc3)o2)nc1`, the growth was 101% in the assay with BT-549 breast; 81.4% in the assay on MDA-MB-435 melanoma; 86.7% with SW-620 colon; 72.3% with MCF7 breast; 76.6% in the assay on HCT-116 colon; 27.5% with HCC-2998 colon.

Consider `CCOC(=O)N1C/C(=C/c2ccc(F)cc2)C(=O)/C(=C/c2ccc(F)cc2)C1`, for which the growth was -44.3% (active) in the assay on BT-549 breast; -47.4% (active) with MDA-MB-435 melanoma; -66% (active) in the assay with SW-620 colon; -45.9% (active) with MCF7 breast; -83.9% (active) in the assay on HCT-116 colon; -80.9% (active) in the assay on HCC-2998 colon.

Consider `Fc1cc(C(F)(F)F)ccc1-c1cncnc1NC1CCCCCC1`, for which the growth in the assay on BT-549 breast is 96%; in the assay on MDA-MB-435 melanoma, 104%; in the assay on SW-620 colon, 101%; in the assay with MCF7 breast, 92.3%; in the assay with HCT-116 colon, 95.8%; in the assay on HCC-2998 colon, 107%.

With `Cc1ccc(C(=O)N2C/C(=C/c3ccc(F)cc3)C(=O)/C(=C/c3ccc(F)cc3)C2)cc1`, the growth was 92.5% in the assay with BT-549 breast; 84.5% in the assay on MDA-MB-435 melanoma; 82.4% with SW-620 colon; 37.7% with MCF7 breast; 10.6% with HCT-116 colon; 108% in the assay with HCC-2998 colon.

Take `C#Cc1ccc(-n2c(/C=C/c3ccc(O)c(OC)c3)nc3ncccc3c2=O)cc1`: the growth with BT-549 breast is 95.5%; in the assay with MDA-MB-435 melanoma it was 71.2%; in the assay with SW-620 colon, 102%; in the assay on MCF7 breast it was 89.1%; in the assay on HCT-116 colon it was 97.4%; in the assay with HCC-2998 colon, 112%.

Regarding `COc1cc(Nc2ncnc(Nc3ccc4c(n3)NC(=O)C(C)(C)O4)n2)cc(OC)c1OC`, the growth with BT-549 breast is 33.7%; in the assay with MDA-MB-435 melanoma, 16.6%; in the assay with SW-620 colon it was 32.9%; in the assay on MCF7 breast, 21.9%; with HCT-116 colon, 24.2%; in the assay on HCC-2998 colon it was 79.1%.

As for `Cc1cc2ccccc2nc1-c1ccccc1F`, the growth with BT-549 breast was 92.2%; with MDA-MB-435 melanoma, 111%; in the assay with SW-620 colon it was 106%; in the assay with MCF7 breast it was 101%; in the assay with HCT-116 colon, 102%; in the assay with HCC-2998 colon it was 109%.

As to `CCCCCCCCCCCCCCCCCCOCC(COCCOCC[N+]1(CCCCCC(=O)[O-])CCCC1)Oc1ncccn1` (stereo not drawn), the growth in the assay with BT-549 breast is 33.8%; in the assay on MDA-MB-435 melanoma, 51.7%; in the assay on SW-620 colon, 42.9%; in the assay on MCF7 breast, 25.7%; in the assay on HCT-116 colon, 20.4%; with HCC-2998 colon, 24.7%.

With `C#Cc1ccc(-n2c(/C=C/c3cc(OC)cc(OC)c3)nc3ncccc3c2=O)cc1`, the growth with BT-549 breast is 65.2%; with MDA-MB-435 melanoma it was 79.1%; with SW-620 colon, 105%; in the assay on MCF7 breast, 68.5%; in the assay on HCT-116 colon, 74.8%; in the assay with HCC-2998 colon it was 94.2%.

As to `O=C1/C(=C\c2ccccc2)CN(C(=O)c2ccccc2F)C/C1=C\c1ccccc1`, the growth with BT-549 breast is -24.6% (active); with MDA-MB-435 melanoma, -35.6% (active); with SW-620 colon, -71.7% (active); in the assay on MCF7 breast, -37.6% (active); with HCT-116 colon it was -84.8% (active); in the assay on HCC-2998 colon, -84.1% (active).

For the molecule `COc1ccc2c(c1)C(=O)c1c-2c(OCCN(C)C)nc2cc(OC)c(OC)cc12`, the growth in the assay with BT-549 breast is 89.9%; in the assay on MDA-MB-435 melanoma, 56.8%; in the assay on SW-620 colon, 38.6%; in the assay on MCF7 breast it was 28.9%; in the assay with HCT-116 colon, 30%; in the assay with HCC-2998 colon, 63.2%.

Take `CC/C(=C(/c1ccc(OCCN(C)C)cc1)c1ccc(OC(=O)CCC(=O)c2c(C)[nH]c(/C=C3\N=C(c4ccc[nH]4)C=C3OC)c2C)cc1)c1ccccc1`: the growth was 48.4% in the assay on BT-549 breast; 14% in the assay on MDA-MB-435 melanoma; -42% (active) with SW-620 colon; -12.1% (active) in the assay on MCF7 breast; 5.92% (active) in the assay with HCT-116 colon; 41.6% with HCC-2998 colon.

As for `O=C1/C(=C\c2ccccc2)CN(C(=O)c2ccccc2)C/C1=C\c1ccccc1`, the growth with BT-549 breast was 2.1% (active); in the assay on MDA-MB-435 melanoma, -49.6% (active); in the assay with SW-620 colon, -62.3% (active); in the assay on MCF7 breast, -36.9% (active); in the assay on HCT-116 colon, -81.4% (active); in the assay on HCC-2998 colon, -77.9% (active).

`CSc1nn(-c2ccccc2)c2ncnc(Oc3ccccc3)c12`: the growth in the assay on BT-549 breast was 94.5%; with MDA-MB-435 melanoma it was 102%; in the assay with SW-620 colon, 104%; in the assay on MCF7 breast, 107%; in the assay with HCT-116 colon, 85.4%; in the assay with HCC-2998 colon it was 102%.

On to `O=C1/C(=C\c2ccc(F)cc2)CN(C(=O)c2ccccc2F)C/C1=C\c1ccc(F)cc1`, for which the growth with BT-549 breast was -43.2% (active); in the assay with MDA-MB-435 melanoma, -47.4% (active); in the assay on SW-620 colon, -78.3% (active); with MCF7 breast it was -72.1% (active); in the assay on HCT-116 colon it was -75% (active); in the assay with HCC-2998 colon it was -83.8% (active).

Take `Cc1ccc(C(=O)N2C/C(=C/c3ccccc3)C(=O)/C(=C/c3ccccc3)C2)cc1`: the growth is 49.2% in the assay with BT-549 breast; -14.1% (active) in the assay on MDA-MB-435 melanoma; 15.8% with SW-620 colon; 7.53% (active) in the assay with MCF7 breast; -55.5% (active) with HCT-116 colon; -48% (active) in the assay with HCC-2998 colon.

Values taken from PubChem BioAssay (NCI).
